Here are results for 13 molecules from PubChem BioAssay.

In experiment [1] the target is Protein phosphatase methylesterase 1 (Homo sapiens) (UniProt Q9Y570). As to the kind of experiment: human PME-1 methylesterase inhibition confirmation – biochemical, fluorescence polarization, FP-Rh probe, triplicate (AID 2171).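 Note: 0% = enzyme with DMSO and 100% = wells lacking PME-1.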 To be noted: recombinant PME-1, FP-Rh probe fluorescence polarization; at 5.9 µM; hits give high values. On the technique in general: Fluorescence polarisation rises when a labelled molecule tumbles more slowly, as on binding a larger partner.

The nature of experiment [2]: StAR promoter reporter inhibitors, counter-screen for LRH-1 inverse agonist project, cell-based, luminescence, high throughput (AID 651611; in the data active = inhibition above about 28%). To be noted: StAR promoter luciferase reporter counterscreen, at 3.6 µM, hits give high values. For orientation: The purpose of a counterscreen is to sort out artefacts and off-target activity.
Experiment [3] deals with Nuclear receptor subfamily 5 group A member 2 (Homo sapiens) (UniProt O00482). As to the kind of experiment: NR5A2 activity suppression in reporter cells – cell-based, luminescence, confirmation (AID 651613; in the data active = inhibition above about 42%;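 note: HEK293T cells co-transfected with LRH-1 and StAR promoter luciferase reporter; 0% = vehicle wells and 100% = parental cells lacking receptor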). To be noted: cell-based LRH-1 luciferase reporter, inverse agonism; at 3.6 µM; hits give high values.
Experiment [4] has as its target Steroidogenic factor 1 (Homo sapiens) (UniProt Q13285). Kind of experiment: inverse agonism at SF1 nuclear receptor – cell-based, luminescence, high throughput, counter-screen for LRH-1 inverse agonist project (AID 651614; in the data active = inhibition above about 44%;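 note: cells cotransfected with StAR promoter reporter and SF1 expression vector; 0% = vehicle on cells with receptor and 100% = vehicle on cells lacking receptor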). To be noted: cell-based SF1 luciferase reporter, at 3.6 µM, hits give high values.
A short description of experiment [5]: compounds suppressing VP16-driven luciferase signal – cell-based, luminescence, high throughput, counter-screen for LRH-1 inverse agonist project (AID 651615; in the data active = inhibition above about 33%). As to conditions: Gal4-VP16 luciferase reporter cells, at 3.6 µM, hits give high values.
Experiment [6] addresses Nuclear receptor coactivator 3 (Homo sapiens) (UniProt Q9Y6Q9). As to the kind of experiment: NCOA3 GAL4-fusion reporter inhibition – cell-based, luminescence, quadruplicate, confirmation (AID 588792;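 active = mean inhibition over 43.08%, the solvent-only control mean plus 3 SD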;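 note: 0% = DMSO treated cells and 100% = gossypol at 36 µM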). To be noted: HEK293 GAL4-SRC3 luciferase reporter, at 3.6 µM, hits give high values. A general note: A reporter such as luciferase makes a cellular process visible.
Experiment [7] has as its system transactivating tegument protein VP16 (Human herpesvirus 1), Gal4-VP16 luciferase reporter. As to the kind of experiment: repression of VP16-driven luciferase reporter – cell-based, luminescence, high throughput, counter-screen for SRC3 inhibitor project (AID 588794; in the data active = inhibition above about 30%). To be noted: mammalian cells, at 3.6 µM, hits give high values.
Experiment [8] in a line: repression of VP16-driven luciferase reporter – cell-based, luminescence, high throughput, counter-screen for SRC1 inhibitor project (AID 588824; in the data active = inhibition above about 25%). As to conditions: cell-based VP16 transactivation luciferase luminescence; at 3.6 µM; hits give high values.
Experiment [9] concerns transactivating tegument protein VP16 (Human herpesvirus 1). Kind of experiment: compounds suppressing VP16-driven luciferase signal – cell-based, luminescence, single concentration, counter-screen for SRC2 inhibitor project (AID 652007; in the data active = inhibition above about 36%). To be noted: cell-based VP16 transactivation luciferase reporter, at 8.9 µM, hits give high values.
Experiment [10] addresses Nuclear receptor coactivator 2 (Homo sapiens) (UniProt Q15596). As to the kind of experiment: inhibition of GAL4-SRC2 driven luciferase expression – cell-based, luminescence, HEK293, triplicate, confirmation (AID 652008;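 active = mean inhibition above 46.5%, the solvent-only control mean plus 3 SD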;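 note: 0% = DMSO-treated cells and 100% = Gossypol at 36 µM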). To be noted: HEK293 GAL4-SRC2 luciferase reporter, at 8.9 µM, hits give high values.
In experiment [11] the target is Glutathione S-transferase omega-1 (Homo sapiens) (UniProt P78417). As to the kind of experiment: recombinant GSTO1 blockers, retest – biochemical, fluorescence polarization, triplicate, counter-screen for RBBP9 inhibitor project, confirmation (AID 2176;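 active = inhibition above the primary screen's cutoff, its mean inhibition plus 3 SD, cut at about 35% in these data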;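 note: loss of polarization as inhibitors block binding of rhodamine sulfonate ester activity probe; 0% = GSTO1 with DMSO and 100% = wells lacking GSTO1 enzyme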). To be noted: recombinant GSTO1, probe fluorescence polarization; at 5.96 µM; hits give high values.
Experiment [12] concerns the target Nuclear receptor coactivator 1 (Homo sapiens) (UniProt Q15788). Kind of experiment: NCOA1 GAL4-fusion reporter inhibition – cell-based, luminescence, quadruplicate, confirmation (AID 588820;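 active = mean inhibition above 46.68%, the untreated control wells mean plus 3 SD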;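 note: 0% = DMSO wells and 100% = gossypol 36 µM treated wells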). To be noted: HEK293 GAL4-SRC1 luciferase reporter, at 3.6 µM, hits give high values.

The structures appear in SMILES notation. Values without a mark were called inactive. The list shows a part of the results. Calls of active or inactive are those of the source.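 Rule for the calls, unless noted: active = inhibition above the hit cutoff set in the earlier primary screen (cut at about 27% in these data); inactive = the rest.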

Chain of Glutathione S-transferase omega-1 (Homo sapiens) (P78417 whole entry, looked up, the tested form may be a part): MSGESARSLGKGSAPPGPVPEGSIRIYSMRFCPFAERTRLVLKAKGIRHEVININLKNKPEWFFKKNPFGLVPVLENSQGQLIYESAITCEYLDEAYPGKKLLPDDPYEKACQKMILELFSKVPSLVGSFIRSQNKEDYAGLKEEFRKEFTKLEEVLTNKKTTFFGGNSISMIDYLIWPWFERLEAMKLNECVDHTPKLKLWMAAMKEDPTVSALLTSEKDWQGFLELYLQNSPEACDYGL
Chain of Protein phosphatase methylesterase 1 (Homo sapiens) (Q9Y570 whole entry, looked up): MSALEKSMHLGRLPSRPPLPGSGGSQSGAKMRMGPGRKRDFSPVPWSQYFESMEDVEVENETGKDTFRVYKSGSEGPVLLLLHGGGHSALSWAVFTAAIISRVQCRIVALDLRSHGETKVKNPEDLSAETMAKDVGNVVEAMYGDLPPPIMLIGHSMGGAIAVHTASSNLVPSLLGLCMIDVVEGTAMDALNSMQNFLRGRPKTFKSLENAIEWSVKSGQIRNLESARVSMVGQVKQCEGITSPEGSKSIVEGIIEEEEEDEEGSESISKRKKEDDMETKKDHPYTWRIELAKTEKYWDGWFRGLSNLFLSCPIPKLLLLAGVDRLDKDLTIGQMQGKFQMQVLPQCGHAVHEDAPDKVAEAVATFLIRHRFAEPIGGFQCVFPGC
Chain of Nuclear receptor coactivator 2 (Homo sapiens) (Q15596 whole entry, looked up, the tested form may be a part): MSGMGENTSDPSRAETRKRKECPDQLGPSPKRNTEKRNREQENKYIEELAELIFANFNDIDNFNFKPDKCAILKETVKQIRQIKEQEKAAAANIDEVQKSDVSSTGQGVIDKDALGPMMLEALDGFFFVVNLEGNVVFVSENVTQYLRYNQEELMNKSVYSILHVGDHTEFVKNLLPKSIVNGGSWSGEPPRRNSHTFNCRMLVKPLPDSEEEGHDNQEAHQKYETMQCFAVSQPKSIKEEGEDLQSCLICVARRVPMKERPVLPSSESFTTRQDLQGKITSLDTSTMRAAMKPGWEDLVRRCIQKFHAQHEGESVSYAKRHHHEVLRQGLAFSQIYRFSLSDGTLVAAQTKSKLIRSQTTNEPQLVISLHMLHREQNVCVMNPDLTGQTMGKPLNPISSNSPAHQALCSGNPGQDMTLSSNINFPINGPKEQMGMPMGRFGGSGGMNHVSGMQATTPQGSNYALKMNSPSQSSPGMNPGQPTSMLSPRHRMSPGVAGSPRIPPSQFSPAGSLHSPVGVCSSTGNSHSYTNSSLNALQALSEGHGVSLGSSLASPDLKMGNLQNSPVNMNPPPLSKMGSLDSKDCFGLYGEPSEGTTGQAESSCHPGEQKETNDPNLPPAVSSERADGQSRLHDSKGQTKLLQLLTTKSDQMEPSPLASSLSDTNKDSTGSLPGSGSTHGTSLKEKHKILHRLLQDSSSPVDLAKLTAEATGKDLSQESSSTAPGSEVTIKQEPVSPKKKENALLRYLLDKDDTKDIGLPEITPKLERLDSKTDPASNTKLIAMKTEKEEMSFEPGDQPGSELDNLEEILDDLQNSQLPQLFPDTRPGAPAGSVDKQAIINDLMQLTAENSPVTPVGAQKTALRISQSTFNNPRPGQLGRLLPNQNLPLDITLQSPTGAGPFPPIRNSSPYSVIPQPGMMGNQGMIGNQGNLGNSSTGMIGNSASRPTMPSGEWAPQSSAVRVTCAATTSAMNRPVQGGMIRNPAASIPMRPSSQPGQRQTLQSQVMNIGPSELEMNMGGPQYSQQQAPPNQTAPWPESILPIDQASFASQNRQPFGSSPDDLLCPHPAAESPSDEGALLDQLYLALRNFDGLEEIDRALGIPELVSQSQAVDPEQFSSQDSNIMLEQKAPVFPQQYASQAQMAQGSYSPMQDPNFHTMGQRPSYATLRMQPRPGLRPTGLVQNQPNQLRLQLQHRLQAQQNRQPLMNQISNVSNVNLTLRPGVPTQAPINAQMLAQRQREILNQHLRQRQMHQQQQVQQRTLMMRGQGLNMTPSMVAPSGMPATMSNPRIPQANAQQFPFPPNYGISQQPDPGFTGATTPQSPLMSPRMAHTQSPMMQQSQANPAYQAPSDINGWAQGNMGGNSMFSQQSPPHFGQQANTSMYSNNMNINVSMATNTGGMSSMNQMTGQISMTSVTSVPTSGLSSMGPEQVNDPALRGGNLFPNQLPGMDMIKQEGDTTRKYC
Chain of Steroidogenic factor 1 (Homo sapiens) (Q13285 whole entry, looked up, the tested form may be a part): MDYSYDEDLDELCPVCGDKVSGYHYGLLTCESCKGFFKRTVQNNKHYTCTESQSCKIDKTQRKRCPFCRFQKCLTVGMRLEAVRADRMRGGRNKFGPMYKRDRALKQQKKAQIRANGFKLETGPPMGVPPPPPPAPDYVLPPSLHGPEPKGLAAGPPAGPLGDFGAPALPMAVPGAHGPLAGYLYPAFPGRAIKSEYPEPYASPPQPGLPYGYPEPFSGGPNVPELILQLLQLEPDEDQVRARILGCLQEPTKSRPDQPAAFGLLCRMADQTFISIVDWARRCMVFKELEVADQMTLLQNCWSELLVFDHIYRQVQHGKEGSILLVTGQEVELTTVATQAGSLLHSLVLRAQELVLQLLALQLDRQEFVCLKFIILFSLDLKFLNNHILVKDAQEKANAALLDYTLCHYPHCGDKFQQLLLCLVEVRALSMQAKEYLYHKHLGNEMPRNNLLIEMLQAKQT
Chain of Nuclear receptor subfamily 5 group A member 2 (Homo sapiens) (O00482 whole entry, looked up): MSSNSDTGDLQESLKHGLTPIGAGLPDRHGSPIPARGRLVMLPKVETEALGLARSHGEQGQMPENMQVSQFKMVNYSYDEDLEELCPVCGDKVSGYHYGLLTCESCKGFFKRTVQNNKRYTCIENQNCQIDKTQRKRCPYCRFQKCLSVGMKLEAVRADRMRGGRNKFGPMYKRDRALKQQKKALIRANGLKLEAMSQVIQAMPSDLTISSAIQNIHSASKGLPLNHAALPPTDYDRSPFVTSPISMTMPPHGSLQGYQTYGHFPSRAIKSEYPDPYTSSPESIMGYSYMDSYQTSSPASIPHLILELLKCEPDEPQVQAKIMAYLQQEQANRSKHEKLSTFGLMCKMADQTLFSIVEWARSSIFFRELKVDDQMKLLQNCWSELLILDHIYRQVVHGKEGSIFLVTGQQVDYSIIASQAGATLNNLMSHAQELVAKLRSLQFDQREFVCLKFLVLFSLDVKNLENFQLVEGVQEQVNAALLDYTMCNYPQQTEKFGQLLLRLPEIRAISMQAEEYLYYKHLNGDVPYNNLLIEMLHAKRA
Chain of Nuclear receptor coactivator 1 (Homo sapiens) (Q15788 whole entry, looked up, the tested form may be a part): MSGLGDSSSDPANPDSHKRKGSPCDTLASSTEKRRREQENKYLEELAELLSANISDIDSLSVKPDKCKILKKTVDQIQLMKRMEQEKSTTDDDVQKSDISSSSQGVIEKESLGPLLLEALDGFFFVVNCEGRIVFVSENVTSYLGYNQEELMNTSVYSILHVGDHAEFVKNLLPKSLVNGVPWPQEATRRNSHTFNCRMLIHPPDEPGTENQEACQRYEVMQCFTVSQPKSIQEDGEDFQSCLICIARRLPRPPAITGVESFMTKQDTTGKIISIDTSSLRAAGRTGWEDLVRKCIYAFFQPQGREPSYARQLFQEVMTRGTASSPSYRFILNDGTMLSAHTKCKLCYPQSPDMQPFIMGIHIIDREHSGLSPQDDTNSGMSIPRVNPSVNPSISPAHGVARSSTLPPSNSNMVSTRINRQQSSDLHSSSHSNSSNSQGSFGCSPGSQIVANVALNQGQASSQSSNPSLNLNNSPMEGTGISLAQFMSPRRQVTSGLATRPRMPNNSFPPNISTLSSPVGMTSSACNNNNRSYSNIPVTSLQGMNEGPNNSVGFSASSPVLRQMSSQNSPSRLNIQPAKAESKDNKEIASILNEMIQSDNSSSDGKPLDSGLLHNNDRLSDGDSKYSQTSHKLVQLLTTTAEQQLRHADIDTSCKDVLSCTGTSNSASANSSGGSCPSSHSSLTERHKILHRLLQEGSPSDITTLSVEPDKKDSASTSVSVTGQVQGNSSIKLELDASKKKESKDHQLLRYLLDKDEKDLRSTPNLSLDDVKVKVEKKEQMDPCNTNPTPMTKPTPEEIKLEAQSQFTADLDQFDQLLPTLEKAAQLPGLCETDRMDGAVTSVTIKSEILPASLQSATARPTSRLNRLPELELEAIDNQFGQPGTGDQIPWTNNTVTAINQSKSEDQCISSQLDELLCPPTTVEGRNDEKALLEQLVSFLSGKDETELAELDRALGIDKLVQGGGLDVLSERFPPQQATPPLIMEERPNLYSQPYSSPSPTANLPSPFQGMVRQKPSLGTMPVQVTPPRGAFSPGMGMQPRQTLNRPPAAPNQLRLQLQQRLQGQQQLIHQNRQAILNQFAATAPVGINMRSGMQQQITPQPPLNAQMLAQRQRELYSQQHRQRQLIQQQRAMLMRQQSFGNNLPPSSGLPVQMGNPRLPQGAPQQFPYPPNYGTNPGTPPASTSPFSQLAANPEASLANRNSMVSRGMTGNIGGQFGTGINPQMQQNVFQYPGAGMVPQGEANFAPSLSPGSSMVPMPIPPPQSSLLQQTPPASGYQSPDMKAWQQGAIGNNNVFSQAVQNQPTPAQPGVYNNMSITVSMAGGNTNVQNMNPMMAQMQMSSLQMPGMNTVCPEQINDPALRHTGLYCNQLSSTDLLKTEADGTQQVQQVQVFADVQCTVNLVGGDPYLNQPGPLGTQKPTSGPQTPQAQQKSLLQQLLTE

The inhibition is the change of the read-out against control, counted positive when it falls. As for `O=C1C(SCCO)=C(SCCO)C(=O)c2ccccc21`, the inhibition in experiment [1] was 38.3% (active); in [2], 26.2%; in experiment [3], 76.3% (active); in experiment [4], 74.8% (active); in [5], 46.1% (active).

As for `Cc1cc(C)c(S(=O)(=O)/N=C2/C=C(Sc3ncn[nH]3)C(=O)c3ccccc32)cc1C`, the inhibition in [1] was 17.7%; in experiment [2], 27.3%; in experiment [3] it was 77.8% (active); in experiment [4] it was 72.5% (active); in experiment [5] it was 39.7% (active).

As to `COc1ccc(/C=C2\CN(Cc3ccccc3)C/C(=C\c3ccc(OC)c(O)c3)C2=O)cc1O`, the inhibition was -5.14% in experiment [1]; 59.2% (active) in [6]; 0.48% in experiment [7]; 12.4% in experiment [8]; 73.1% (active) in [9]; 22.9% in experiment [10].

As to `Cc1ccc(C(C)C)c(OCc2ccc(C(=O)N/N=C/c3ccc(O)c(O)c3)cc2)c1`, the inhibition was -9.52% in experiment [1], -11% in experiment [9] and 62.6% (active) in [10].

In the case of `COc1cccc2c1C(=O)c1c(O)c3c(c(O)c1C2=O)C[C@](O)(C(C)=O)C[C@H]3O[C@@H]1C[C@@H](N)[C@@H](O)[C@@H](C)O1`, the inhibition in experiment [1] was 40.8% (active); in [2] it was 67% (active); in experiment [3], 104% (active); in experiment [4], 92.5% (active); in experiment [5], 77.3% (active); in experiment [9] it was 40.6% (active). Also, the inhibition in [10] was 41.1%.

Take `CCCc1nc2ccccc2c(=O)n1/N=C/c1ccc(O)c(O)c1`: the inhibition in experiment [11] is 3.52%.

For `CC(C)(C)OC(=O)c1c(N)n(CCCN2CCCC2=O)c2nc3ccccc3nc12`, the inhibition in experiment [11] was 57.9% (active).

Turning to `COc1cc(OC)c2cc(C(=O)N/N=C/c3cccc(OC)c3O)[nH]c2c1`, the inhibition in experiment [1] is 39.4% (active); in experiment [12], 17.7%; in experiment [8] it was 6.13%.

Regarding `C1=C(CCNc2ncnc3c2[nH]c2ccccc23)CCCC1`, the inhibition is 29.3% (active) in experiment [1]; -12% in experiment [2]; 36% in [3]; 41.4% in experiment [4]; 37.5% (active) in experiment [5].

As for `Cc1oc2c(c1C(=O)c1ccccc1)C(=O)C(=O)c1ccccc1-2`, the figures for the inhibition in [1], in [9] and in [10] were 18.1%, -18.3% and 99.5% (active), respectively.

On to `COc1cccc(/C=N/NC(=O)c2cc3c(OC)ccc(OC)c3[nH]2)c1O`, for which the inhibition in experiment [1] is 32.6% (active); in experiment [12], 28.5%; in [8] it was 29.7% (active); in experiment [9], -23.7%; in [10], 28.4%.

`CCC1(CC)Cc2ccccc2-c2nc(CCl)[nH]c(=O)c21`: in experiment [11], the inhibition was 94% (active).

Take `COCCn1c(N)c(C(=O)NCC2CCCO2)c2nc3ccccc3nc21` (stereo not given): the inhibition is 15.1% in experiment [1]; 26.9% in [2]; 47.2% (active) in experiment [3]; 50.4% (active) in experiment [4]; -14.9% in [5].
